In PubChem BioAssay AID1950 (The Scripps Research Institute Molecular Screening Center, 2009) one finds inhibition data, which are given here for 58 compounds.

Structures are written as SMILES. About 1,000 (0.33%) of roughly 300,000 compounds were called active. Rule as the data show it: active = inhibition above about 28%; inactive = the rest. Only a selection was taken, and actives are over-represented in it overall.

The test system of this assay is EBNA-1 (Epstein-Barr virus nuclear antigen 1), Human herpesvirus 4. Nature of the assay: EBNA-1 DNA-binding inhibitors, primary screen, biochemical, fluorescence polarization (AID 1950). To be noted: at 14.8 µM, active compounds read high. Background: Polarisation of emitted light reports the rotation of a fluorescent probe.
In general, inhibition refers to the change of the read-out against control, counted positive when it falls. Take `O=C(Cc1ccccc1)Nc1cccc(NC(=O)c2ccccc2)c1`: the inhibition was -12.9% (inactive).

For the compound `CCOC(=O)c1ccc[n+](CC(=O)Nc2ccccc2OC(F)F)c1`, the inhibition is -2.1% (inactive). For `COc1ccc(S(=O)(=O)Nc2ccc(S(=O)(=O)N3CCCCC3)cc2)cc1OC` the value was -12.3% (inactive). The figure for `CCc1ccc(C(=O)NN=C2CCCCCC2)s1` is 4.85% (inactive); for `Cc1cccc(-n2c(=O)c3c(C)c(C)sc3n(CC(N)=O)c2=O)c1` it is -0.9% (inactive).

In the case of `CCOc1ccc(S(=O)(=O)N2CCN=C2Cc2ccccc2)cc1C`, the inhibition is 4.47% (inactive). For `Oc1ccccc1CNc1ncc(Br)cc1Br` the value was -8.83% (inactive); for `COc1ccc(C(=O)OCC(=O)c2ccc(Cl)s2)c(OC)c1OC`, -6.57% (inactive); for `COc1ccc(C(=O)N[C@H](C(=O)NCc2ccccc2)C(C)C)cc1`, 5.98% (inactive). As to `O=C(Nc1ccc(C2CC2(Cl)Cl)cc1)c1cccc([N+](=O)[O-])c1` (stereo not drawn), the inhibition was -4.52% (inactive). For `O=C(NCc1ccccc1)[C@@H]1CSC2c3ccccc3C(=O)N21` (stereo partly drawn) the value was -9.14% (inactive). `O=C(Nc1ccc2ccccc2c1)Nc1ccc2snnc2c1`: the inhibition was 103% (active). The figure for `CCC1CCCCN1C(=O)CSc1nc2c(c(=O)n1C)SC(C)C2` (stereo not drawn) is -3.4% (inactive); for `CC(=O)N1CCCc2cc(S(=O)(=O)N3CCCC(C(=O)N4CCN(c5cccc(Cl)c5)CC4)C3)ccc21` (stereo not drawn) it is -6.48% (inactive); for `CN(C)CCOc1cccc(Br)c1` it is 2.94% (inactive). For `CCN(CC)S(=O)(=O)c1ccc(NC(=O)CN(c2cccc(F)c2)S(C)(=O)=O)cc1` the value was -22.3% (inactive); for `COc1ccc(-c2ccc(Nc3ccc(S(=O)(=O)N4CCCC4)cc3)nn2)cc1OC`, 61.7% (active); for `CCOc1cc(C2C(C(=O)OC)=CN(C3CCCC3)C=C2C(=O)OC)cc(Br)c1O`, 11.7% (inactive). In the case of `N#Cc1nc(N)nc(N(c2ccccc2)c2ccccc2)n1`, the inhibition was 32.2% (active). The figure for `COC(=O)c1ccccc1NC(=O)CSc1nc2c(c(=O)[nH]1)CCC2` is -3.59% (inactive).

For the compound `Cc1ccc(O)c(-c2cc(C(=O)NCc3ccccc3)[nH]n2)c1`, the inhibition is 30.8% (active). The figure for `CC1CCCN(S(=O)(=O)c2ccc(-c3ccc(=O)[nH]n3)o2)C1` (stereo not drawn) is -20.5% (inactive); for `COCCNc1cc(-c2ccccc2)nc2cc(-c3cccc(F)c3)nn12` it is -2.12% (inactive). On to `CCN(CC)CCN1C(=O)C2C(C(=O)Nc3ccc(Br)cc3)C3C=CC2(O3)C1C(=O)NC1CCCCC1` (stereo not drawn), for which the inhibition was 5.67% (inactive). On to `Cc1ccc(-c2nn(-c3ccccc3)cc2/C=C2\SC(=S)N(CCCCCC(=O)O)C2=O)o1`, for which the inhibition was 29.3% (active). Take `Cc1ccccc1NC(=O)C(C)OC(=O)CCC(=O)N(CC(C)C)c1c(N)n(CC(C)C)c(=O)[nH]c1=O` (stereo not drawn): the inhibition was -7.69% (inactive). On to `O=[N+]([O-])c1cc(S(=O)(=O)Nc2cccc(Cl)c2)ccc1N=Nc1c(O)[nH]c2ccccc12`, for which the inhibition is -1.48% (inactive). `COc1cc(OC)c(C(=O)NCc2ccc3c(c2)OCO3)cc1OC`: the inhibition is -7.83% (inactive).

As for `COc1ccc(CN2C(=O)CC(Cc3ccc(C)cc3)C2=O)cc1OC` (stereo not drawn), the inhibition is 9.56% (inactive).

Regarding `O=C(CCC(=O)OCc1cccc(C(=O)Oc2ccccc2)c1)Nc1cccc2ccccc12`, the inhibition was 0.44% (inactive). The figure for `Cc1cccc(N=Nc2c(C)[nH]n(-c3ccccc3)c2=O)c1` is -10.4% (inactive).

`COc1ccc2[nH]c3nc(SCC(=O)NC4CC4)nnc3c2c1`: the inhibition was -0.29% (inactive). The figure for `OC(COc1ccc(CN2CCSCC2)cc1)CN1CCCCC1` (stereo not drawn) is 3.92% (inactive). For `CCC(=O)Nc1ccc(S(=O)(=O)Nc2c(NC)c3ccccc3oc2=O)cc1` the value was 8.74% (inactive); for `C=CCN(c1ccc(Cl)cc1)S(=O)(=O)c1cccc(C(=O)OCC(=O)N(C)C)c1`, 11.1% (inactive). For `COc1ccc(CNc2nc3c(c(=O)[nH]c(=O)n3C)n2Cc2ccccc2)cc1` the value was 28.1% (active); for `CCCn1c2ccccc2c2cnn(CC(=O)NCCCN3CCCCC3CC)c(=O)c21` (stereo not drawn), -11.4% (inactive); for `COc1cc(NC(=O)CN(C)S(=O)(=O)c2ccc3nc(C)sc3c2)cc(OC)c1`, 1.78% (inactive). `CCOc1cccc(NC(=O)Cn2nc(-c3ccc4c(c3)OCCO4)ccc2=O)c1`: the inhibition is 35% (active). In the case of `Cc1cc(Nc2ccc(Br)cc2)nc2ccccc12`, the inhibition is -8.6% (inactive). As for `Cc1cccc(NC(=O)Cn2c(=O)n(Cc3ccccc3)c(=O)c3c(C)c(C)sc32)c1`, the inhibition was 79.6% (active).

Turning to `COc1ccc(CCNC(=O)C2CCCN(S(=O)(=O)c3ccc(OC)cc3)C2)cc1` (stereo not drawn), the inhibition was 5.18% (inactive). The figure for `CCCn1nnnc1NCc1ccc(CC)cc1` is 10.3% (inactive). For `CCOC(=O)c1ccc(NC(=O)C2CC(=O)Nc3nc4ccccc4n32)cc1` (stereo not drawn) the value was 30.4% (active). The figure for `CC(Oc1ccc(Br)cc1)C(=O)NCC(c1ccco1)N1CCCCC1` (stereo not drawn) is -5.29% (inactive).

As to `Cc1ccc(O)c(-c2cc(C(=O)Nc3c(C)n(C)n(-c4ccccc4)c3=O)[nH]n2)c1`, the inhibition is 8.89% (inactive). Regarding `COc1cc(Nc2nc3ccc(Cl)cc3n3cnnc23)cc(OC)c1OC`, the inhibition is 2.08% (inactive). Turning to `Cc1cccc(C(=O)OCC(=O)Nc2sc3c(c2C#N)CCC3)c1`, the inhibition is 3.25% (inactive).

In the case of `Cc1cccc(C(=O)Nc2ccc3c(c2)C(=O)N(CC(C)C)C3=O)c1`, the inhibition is -2.99% (inactive). `CC(C)c1nnc(NC(=O)CCC(=O)N2CCN(c3cccc(Cl)c3)CC2)s1`: the inhibition was -2.44% (inactive). For `CC(CCN1CCN=C1N(C)C)c1ccccc1` (stereo not drawn) the value was -6.72% (inactive). Take `CC1=NN(C(N)=S)C(=O)C1N=Nc1cc(Cl)ccc1Cl` (stereo not drawn): the inhibition is -8.59% (inactive). For `COC(=O)c1ccc(CSc2nc3ccccc3c(=O)n2-c2cccc(OC)c2)o1` the value was -0.73% (inactive); for `O=C1CC(Cc2ccc(Cl)cc2)C(=O)N1c1cc(Cl)ccn1` (stereo not drawn), -3.65% (inactive); for `CCCCNC(=O)C1(O)c2ccccc2NC(=O)N1c1ccc(Cl)cc1` (stereo not drawn), -19.8% (inactive).

For `CC(=O)c1c(C)[nH]c(C(=O)OCC(=O)Nc2sc3c(c2C#N)CCCC3)c1C`, the inhibition is 42.2% (active). Consider `O=C(CN1CCCCC1)N1c2ccccc2Sc2ccc(C(F)(F)F)cc21`, for which the inhibition was -8.22% (inactive). For `COc1ccc(NC(=O)NCc2ccc3c(c2)OCO3)c(OC)c1` the value was 71.6% (active).
